Experimental data published in PubChem BioAssay AID1321 (The Scripps Research Institute Molecular Screening Center, 2008).
Hit rate of the full screen: of about 220,000 compounds, about 2,600 (1.2%) were called active.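 Rule for the calls: active = activation above the mean of all tested compounds plus 3 SD, set per screening run (cut at about 8.8% in these data); inactive = the rest.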 What follows is part of a selection rich in actives, with near analogues and random picks from the rest.

Target: Wee1-like protein kinase (Homo sapiens) (UniProt P30291)
Assay: Wee1 degradation inhibitors, primary screen, cell-based, HeLa, Wee1K328M-luciferase, luminescence (AID 1321);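 note: cells exposed to compound for 20 h before luminescence read; 0% = DMSO alone and 100% = MG132 at 30 µM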
Settings: HeLa Luc-Wee1K328M stability, at 5 µM, stronger effect = higher value, 100% = proteasome inhibitor MG132 effect

SMILES | reporter increase
CC1(c2ccccc2)CC(C)(C)N(C(=O)c2cc([N+](=O)[O-])cc([N+](=O)[O-])c2)c2ccccc21 (centres undefined) | -3.96% (inactive)
CCOC(=O)c1c(NC(=O)c2cccs2)sc(C)c1C | -0.63% (inactive)
CN(C)S(=O)(=O)c1cccc(NC(=S)N/N=C/C(=O)c2ccccc2)c1 | -1.91% (inactive)
CC(C)CN(CC(C)C)CC(O)CN(c1ccccc1)S(=O)(=O)c1ccccc1[N+](=O)[O-] (centres undefined) | -0.95% (inactive)
CC(C)(C)C(=O)Cn1c(NCCO)nc2ccccc21 | -0.8% (inactive)
Cc1ccc(CC2CC(=O)N(c3nc(C)cc(C)n3)C2=O)cc1 (centres undefined) | -2.45% (inactive)
COc1ccc(NC(=O)C2=C(C)NC(=O)NC2c2ccccc2[N+](=O)[O-])cc1 (centres undefined) | 0.32% (inactive)
CC(=O)Cn1ncc(N2CCOCC2)c(Br)c1=O | 1.92% (inactive)
Cc1nn(-c2ccccc2)c(=O)c2noc(C)c12 | 3.18% (inactive)
CCOC(=O)c1sc(/N=C/C2=C(O)CC(C)(C)CC2=O)c(C(=O)OCC)c1C | 0.6% (inactive)
CCOC(=O)c1[nH]c(C)c(C(=O)OCC(=O)N2c3ccccc3CC2C)c1C (centres undefined) | 15.6% (active)
COc1ccc(NC(=S)Nc2ccccc2Cl)cn1 | 4.13% (inactive)
O=C(NC(=S)Nc1cccc2c(O)cccc12)c1cccc(Br)c1 | -1.09% (inactive)
CC(=O)Nc1ccc(OCC(=O)NCc2ccc(C)cc2)cc1 | -0.21% (inactive)
O=C(COC(=O)c1ccccc1SCC(=O)NC1CCCCC1)NC1CCCCC1 | 11.2% (active)
O=C(CSc1nnc2n1CCCN2)c1ccccc1 | 1.24% (inactive)
OCCC1CN(Cc2cnc(-c3ccccc3)s2)CCN1CCc1ccccc1 (centres undefined) | 9.46% (active)
CC(C)CCNC(=O)C1CCC(CNc2c(N3CCC(C)CC3)c(=O)c2=O)CC1 (centres undefined) | -0.83% (inactive)
Fc1ccc(Nc2nnns2)cc1 | -1.03% (inactive)
Cc1ccccc1NC(=O)Nc1ccccc1N1CCCCC1 | 2.91% (inactive)
Cc1ccc(NC(=S)NCc2ccccc2Cl)c(C)c1 | 4.9% (inactive)
CN(CC(=O)Nc1ccc(F)cc1)CC(=O)Nc1ccc(Cl)c(S(=O)(=O)N2CCOCC2)c1 | -2.59% (inactive)
Oc1ccc2ccccc2c1C=Nc1ccccc1 | -2.84% (inactive)
CN(CCN1CCOCC1)Cc1nc(-c2ccc3c(c2)OCO3)no1 | 1.41% (inactive)
O=C(NNc1cc(Cl)cc(Cl)c1)c1c(F)cccc1Cl | 9.07% (active)
Cc1ccc(S/C(=N\S(=O)(=O)c2ccc(Cl)cc2)c2ccccc2)cc1 | 0.58% (inactive)
COc1cc2[nH]c(=S)n(Cc3ccc(F)cc3)c(=O)c2cc1OC | 12.6% (active)

SMILES | reporter increase
O=C(O)c1cc(Cl)c(Cl)cc1C(=O)Nc1cccc2ncccc12 | -2.37% (inactive)
CC(C)=NN1C(=O)c2ccccc2NC1(C)C | 2.65% (inactive)
OCC1(Cc2ccccc2)CCN(Cc2cc3ccccc3o2)CC1 | -0.66% (inactive)
O=C(N/N=C/c1ccc(OCc2ccccc2)cc1)c1ccc(O)cc1 | -1.31% (inactive)
Cc1ccccc1CSc1nnc(CCCCCNC(=O)OC(C)(C)C)o1 | 15.4% (active)
NC1=NC(=O)C(Cc2cccc(Cl)c2)S1 (centres undefined) | -3.99% (inactive)
CC1CC(=O)Nc2ccccc2N1S(=O)(=O)c1cccs1 (centres undefined) | 4.07% (inactive)
C/C(=N\NC(=S)Nc1ccc(C)cc1)c1cc2ccccc2o1 | 5.15% (inactive)
O=C(N/N=C/c1ccc([N+](=O)[O-])cc1)C(=O)N1CCCC1 | 9.76% (active)
NC1=NC(=O)C(Cc2cccc(Cl)c2Cl)S1 (centres undefined) | 9.04% (active)
COc1ccc(CN2C(=O)CC(Cc3ccc(C)cc3)C2=O)cc1OC (centres undefined) | 10.8% (active)
COC(=O)CN(C(=S)Nc1ccc(Cl)cc1)C1CC(=O)N(c2ccc(OC)cc2)C1=O (centres undefined) | 0.7% (inactive)
O=C(Nc1ccccc1)C1CC(=O)n2c(nc3ccccc32)N1 (centres undefined) | -0.1% (inactive)
CCN(CC)S(=O)(=O)c1ccc(NC(=O)CN(c2cccc(F)c2)S(C)(=O)=O)cc1 | -1.26% (inactive)
COc1ccccc1NC(=O)c1cc(Cl)nc2ccccc12 | 0.15% (inactive)
FC(F)(F)c1cccc(-c2nc(COc3ccc(Cl)cc3Cl)no2)c1 | 1.86% (inactive)
CCOc1ccc(OCC)c(NC(=O)C2CCN(S(=O)(=O)c3c(C)noc3C)CC2)c1 | 11.6% (active)
Fc1ccc(COc2ccc(-c3nnco3)cc2)cc1 | 16.2% (active)
O=C(CSc1nnnn1-c1ccc(O)cc1)c1ccc(F)cc1 | -3.92% (inactive)
c1cnc(Nc2nc(-c3ccc4ccccc4c3)cs2)nc1 | -0.11% (inactive)
Cc1cc(=O)[nH]c(SCC(=O)N2c3ccccc3CC2C)n1 (centres undefined) | -2.08% (inactive)
CCS(=O)(=O)N1CCC(C(=O)N2CCN(c3ccccc3)CC2)CC1 | -1.23% (inactive)
CCOc1ncccc1C(=O)OCC(=O)NC1CC1 | -1.43% (inactive)
COCc1cc(=O)oc2cc(NS(=O)(=O)c3ccc(C)cc3)ccc12 | 5.18% (inactive)
COC(=O)c1sccc1NC(=S)Nc1ccc(C)cc1 | 2.58% (inactive)
COc1ccccc1-n1c(-c2cc(-c3ccco3)[nH]n2)n[nH]c1=S | 2.11% (inactive)
c1ccc(-n2ncc3c(N4CCCC4)ncnc32)cc1 | 5.02% (inactive)
